# Tests used:
# Test in all cases: DAPPL (digital affinity profiling via proximity ligation, sequencing); 10 mM Tris-HCl pH 7.5, 50 mM NaCl, 1 mM DTT, 4% glycerol, room temperature, 30 min; GST-TFs on glutathione beads, 16-mer random dsDNA library, 0.1% formaldehyde crosslink after washing; high values mean tight binding
# FEV = biological target: T1, FEV (Homo sapiens, UniProt Q99581 1-238); details: protein: recombinant; tags: N-terminal GST; dsDNA, one strand shown
# T1 sequence: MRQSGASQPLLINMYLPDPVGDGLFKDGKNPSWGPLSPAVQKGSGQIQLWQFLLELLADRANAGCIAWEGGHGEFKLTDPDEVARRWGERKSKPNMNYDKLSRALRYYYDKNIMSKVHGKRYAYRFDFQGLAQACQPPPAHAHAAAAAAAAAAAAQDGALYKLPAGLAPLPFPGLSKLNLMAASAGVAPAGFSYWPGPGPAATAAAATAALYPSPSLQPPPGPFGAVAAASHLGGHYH
# Procedure, shortened: (§1)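 Human transcription factors fused to GST were expressed in yeast, captured on glutathione beads, given DNA barcodes and pooled with a GST-only negative control. Pools were incubated with 200 nmole of a 16-mer random double-stranded DNA library in Tris/NaCl/DTT/glycerol buffer at room temperature for 30 min. They were then washed, crosslinked with 0.1% formaldehyde, proximity-ligated (BsaI/T4 ligase, 1 h, 37 °C), PCR-amplified and sequenced on an Illumina NextSeq500. Binding signal is each 6-mer's read frequency for a factor divided by its frequency for the GST control.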
# ETV5 = ETV5 (Homo sapiens, UniProt P41161 1-510); details: protein: recombinant; tags: N-terminal GST; dsDNA, one strand shown
# Procedure, shortened: as §1
# HSF1 = HSF1 (Homo sapiens, UniProt Q00613 1-529); details: protein: recombinant; tags: N-terminal GST; chain copies: 3; dsDNA, one strand shown
# Procedure, shortened: as §1
# SPIC = biological target: T2, SPIC (Homo sapiens, UniProt Q8N5J4 1-248); details: protein: recombinant; tags: N-terminal GST; dsDNA, one strand shown
# T2 sequence: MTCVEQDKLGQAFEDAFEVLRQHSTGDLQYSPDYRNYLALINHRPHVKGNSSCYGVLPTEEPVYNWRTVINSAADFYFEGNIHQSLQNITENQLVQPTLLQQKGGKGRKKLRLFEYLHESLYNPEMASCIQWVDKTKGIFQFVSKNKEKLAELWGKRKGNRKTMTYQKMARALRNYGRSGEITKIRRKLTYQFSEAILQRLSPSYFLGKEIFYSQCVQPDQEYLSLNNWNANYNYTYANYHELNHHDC
# Procedure, shortened: as §1
# ELF4 = ELF4 (Homo sapiens, UniProt Q99607 1-663); details: protein: recombinant; tags: N-terminal GST; dsDNA, one strand shown
# Procedure, shortened: as §1
# ELK4 = biological target: T3, ELK4 (Homo sapiens, UniProt P28324-2 1-405); details: protein: recombinant; tags: N-terminal GST; dsDNA, one strand shown
# T3 sequence: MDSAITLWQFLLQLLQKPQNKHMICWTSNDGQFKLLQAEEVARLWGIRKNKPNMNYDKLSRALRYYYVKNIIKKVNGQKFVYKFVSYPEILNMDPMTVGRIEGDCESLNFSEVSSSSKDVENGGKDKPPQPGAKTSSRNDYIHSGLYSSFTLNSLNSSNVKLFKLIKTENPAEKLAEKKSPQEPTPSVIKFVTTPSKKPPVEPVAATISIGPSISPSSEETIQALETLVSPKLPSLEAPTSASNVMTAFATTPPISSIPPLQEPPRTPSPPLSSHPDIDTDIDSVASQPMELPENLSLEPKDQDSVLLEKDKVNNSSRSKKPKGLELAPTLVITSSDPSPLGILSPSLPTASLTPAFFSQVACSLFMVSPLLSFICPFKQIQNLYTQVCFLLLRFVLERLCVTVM
# Procedure, shortened: as §1
# ETV2 = biological target: T4, ETV2 (Homo sapiens, UniProt O00321 1-342); details: protein: recombinant; tags: N-terminal GST; dsDNA, one strand shown
# T4 sequence: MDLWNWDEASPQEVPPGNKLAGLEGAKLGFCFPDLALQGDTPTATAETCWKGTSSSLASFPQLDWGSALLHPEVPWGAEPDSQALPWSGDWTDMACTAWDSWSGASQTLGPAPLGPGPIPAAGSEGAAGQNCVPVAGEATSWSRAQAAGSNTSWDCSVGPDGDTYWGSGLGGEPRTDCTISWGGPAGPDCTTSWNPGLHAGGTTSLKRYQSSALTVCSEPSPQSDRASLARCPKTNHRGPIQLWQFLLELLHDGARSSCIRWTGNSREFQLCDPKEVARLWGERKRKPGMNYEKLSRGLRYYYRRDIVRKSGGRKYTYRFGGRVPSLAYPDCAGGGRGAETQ
# Procedure, shortened: as §1
# ELF3 = biological target: T5, ELF3 (Homo sapiens, UniProt P78545 1-371); details: protein: recombinant; tags: N-terminal GST; dsDNA, one strand shown
# T5 sequence: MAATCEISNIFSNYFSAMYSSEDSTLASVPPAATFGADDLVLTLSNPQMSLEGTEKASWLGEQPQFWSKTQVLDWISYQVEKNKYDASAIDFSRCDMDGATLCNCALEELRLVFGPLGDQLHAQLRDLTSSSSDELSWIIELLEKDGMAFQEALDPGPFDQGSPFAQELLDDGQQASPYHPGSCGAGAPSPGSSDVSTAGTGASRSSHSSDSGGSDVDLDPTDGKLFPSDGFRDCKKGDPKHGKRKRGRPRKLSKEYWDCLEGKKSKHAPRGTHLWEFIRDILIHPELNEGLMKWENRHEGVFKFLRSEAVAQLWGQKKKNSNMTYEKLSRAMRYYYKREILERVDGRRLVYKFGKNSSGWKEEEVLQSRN
# Procedure, shortened: as §1
# CRX = CRX (Homo sapiens, UniProt O43186 1-299); details: protein: recombinant; tags: N-terminal GST; dsDNA, one strand shown
# Procedure, shortened: as §1
# ETV1 = ETV1 (Homo sapiens, UniProt P50549 1-477); details: protein: recombinant; tags: N-terminal GST; dsDNA, one strand shown
# Procedure, shortened: as §1
# ERF = biological target: T6, ERF (Homo sapiens, UniProt P50548 1-548); details: protein: recombinant; tags: N-terminal GST; dsDNA, one strand shown
# T6 sequence: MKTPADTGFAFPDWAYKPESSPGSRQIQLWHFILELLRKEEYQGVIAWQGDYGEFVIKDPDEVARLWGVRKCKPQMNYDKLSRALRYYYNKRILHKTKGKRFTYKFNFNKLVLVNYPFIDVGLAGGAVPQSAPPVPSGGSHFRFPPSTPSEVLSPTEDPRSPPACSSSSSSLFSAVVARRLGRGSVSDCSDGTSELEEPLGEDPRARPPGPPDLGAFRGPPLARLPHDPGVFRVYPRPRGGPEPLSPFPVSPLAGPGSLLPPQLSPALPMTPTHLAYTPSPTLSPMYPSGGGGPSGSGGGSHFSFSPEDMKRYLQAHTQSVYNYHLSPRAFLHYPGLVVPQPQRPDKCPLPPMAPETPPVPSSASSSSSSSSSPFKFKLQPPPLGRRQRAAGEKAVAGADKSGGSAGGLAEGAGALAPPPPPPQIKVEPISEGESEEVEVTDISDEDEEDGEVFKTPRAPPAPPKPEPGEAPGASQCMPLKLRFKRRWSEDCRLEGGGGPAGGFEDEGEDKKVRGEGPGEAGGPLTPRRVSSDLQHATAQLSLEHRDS
# Procedure, shortened: as §1
# ETV3L = biological target: T7, ETV3L (Homo sapiens, UniProt Q6ZN32 1-361); details: protein: recombinant; tags: N-terminal GST; dsDNA, one strand shown
# T7 sequence: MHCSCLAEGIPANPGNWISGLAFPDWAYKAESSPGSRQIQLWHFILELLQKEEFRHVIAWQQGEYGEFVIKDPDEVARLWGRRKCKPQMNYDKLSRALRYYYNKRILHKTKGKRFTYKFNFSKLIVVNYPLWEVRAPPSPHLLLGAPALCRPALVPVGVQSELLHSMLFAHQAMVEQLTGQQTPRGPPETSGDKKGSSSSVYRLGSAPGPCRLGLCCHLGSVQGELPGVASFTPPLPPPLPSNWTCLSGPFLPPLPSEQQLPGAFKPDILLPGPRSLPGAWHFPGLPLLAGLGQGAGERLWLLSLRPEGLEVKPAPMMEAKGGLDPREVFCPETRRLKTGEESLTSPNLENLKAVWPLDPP
# Procedure, shortened: as §1
# ETS2 = biological target: T8, ETS2 (Homo sapiens, UniProt P15036 1-469); details: protein: recombinant; tags: N-terminal GST; dsDNA, one strand shown
# T8 sequence: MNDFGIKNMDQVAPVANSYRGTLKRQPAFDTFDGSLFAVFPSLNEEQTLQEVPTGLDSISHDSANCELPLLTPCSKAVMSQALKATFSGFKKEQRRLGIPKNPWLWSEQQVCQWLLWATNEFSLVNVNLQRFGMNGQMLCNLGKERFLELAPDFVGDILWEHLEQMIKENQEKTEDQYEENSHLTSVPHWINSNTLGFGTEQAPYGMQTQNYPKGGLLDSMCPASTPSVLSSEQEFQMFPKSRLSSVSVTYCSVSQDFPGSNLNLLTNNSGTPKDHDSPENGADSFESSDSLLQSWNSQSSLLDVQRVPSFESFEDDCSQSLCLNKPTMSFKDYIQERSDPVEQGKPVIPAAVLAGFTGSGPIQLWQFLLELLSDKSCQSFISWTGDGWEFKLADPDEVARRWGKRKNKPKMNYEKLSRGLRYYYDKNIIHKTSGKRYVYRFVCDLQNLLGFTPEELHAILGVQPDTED
# Procedure, shortened: as §1
# SPDEF = biological target: T9, SPDEF (Homo sapiens, UniProt O95238 1-335); details: protein: recombinant; tags: N-terminal GST; dsDNA, one strand shown
# T9 sequence: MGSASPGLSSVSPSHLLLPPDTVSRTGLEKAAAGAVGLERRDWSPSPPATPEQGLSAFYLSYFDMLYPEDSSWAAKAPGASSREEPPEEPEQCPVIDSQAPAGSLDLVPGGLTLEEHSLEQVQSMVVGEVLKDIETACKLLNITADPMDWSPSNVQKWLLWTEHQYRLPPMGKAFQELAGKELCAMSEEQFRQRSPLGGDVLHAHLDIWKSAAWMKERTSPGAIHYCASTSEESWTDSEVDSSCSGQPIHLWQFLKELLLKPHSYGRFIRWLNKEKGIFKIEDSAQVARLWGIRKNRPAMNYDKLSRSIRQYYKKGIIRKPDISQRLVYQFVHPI
# Procedure, shortened: as §1
# ETV7 = biological target: T10, ETV7 (Homo sapiens, UniProt Q9Y603 1-341); details: protein: recombinant; tags: N-terminal GST; dsDNA, one strand shown
# T10 sequence: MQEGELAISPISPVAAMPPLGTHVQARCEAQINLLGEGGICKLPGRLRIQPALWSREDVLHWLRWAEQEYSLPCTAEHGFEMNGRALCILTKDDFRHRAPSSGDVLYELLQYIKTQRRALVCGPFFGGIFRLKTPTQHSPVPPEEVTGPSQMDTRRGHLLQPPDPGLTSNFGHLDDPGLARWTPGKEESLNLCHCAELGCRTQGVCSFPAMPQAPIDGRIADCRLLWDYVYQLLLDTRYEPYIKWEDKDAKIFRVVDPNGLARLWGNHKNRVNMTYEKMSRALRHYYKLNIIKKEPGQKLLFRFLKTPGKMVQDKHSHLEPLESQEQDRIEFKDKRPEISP
# Procedure, shortened: as §1
# ELF5 = biological target: T11, ELF5 (Homo sapiens, UniProt Q9UKW6-2 1-255); details: protein: recombinant; tags: N-terminal GST; dsDNA, one strand shown
# T11 sequence: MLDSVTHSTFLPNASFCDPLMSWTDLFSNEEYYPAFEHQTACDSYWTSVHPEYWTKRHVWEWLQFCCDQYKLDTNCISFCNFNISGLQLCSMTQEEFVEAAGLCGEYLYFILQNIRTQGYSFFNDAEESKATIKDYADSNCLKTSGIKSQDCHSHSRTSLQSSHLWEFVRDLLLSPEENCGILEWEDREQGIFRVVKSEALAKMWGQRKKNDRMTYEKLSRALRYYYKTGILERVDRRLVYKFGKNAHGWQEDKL
# Procedure, shortened: as §1
# ETV3 = biological target: T12, ETV3 (Homo sapiens, UniProt P41162-2 1-143); details: protein: recombinant; tags: N-terminal GST; dsDNA, one strand shown
# T12 sequence: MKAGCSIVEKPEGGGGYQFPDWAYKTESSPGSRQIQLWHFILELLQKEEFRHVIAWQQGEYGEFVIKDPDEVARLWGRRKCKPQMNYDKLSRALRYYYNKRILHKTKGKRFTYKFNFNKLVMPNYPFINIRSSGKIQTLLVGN
# Procedure, shortened: as §1
# ETV6 = ETV6 (Homo sapiens, UniProt P41212 1-452); details: protein: recombinant; tags: N-terminal GST; dsDNA, one strand shown
# Procedure, shortened: as §1
# Chain of ETV1 (P50549 whole entry): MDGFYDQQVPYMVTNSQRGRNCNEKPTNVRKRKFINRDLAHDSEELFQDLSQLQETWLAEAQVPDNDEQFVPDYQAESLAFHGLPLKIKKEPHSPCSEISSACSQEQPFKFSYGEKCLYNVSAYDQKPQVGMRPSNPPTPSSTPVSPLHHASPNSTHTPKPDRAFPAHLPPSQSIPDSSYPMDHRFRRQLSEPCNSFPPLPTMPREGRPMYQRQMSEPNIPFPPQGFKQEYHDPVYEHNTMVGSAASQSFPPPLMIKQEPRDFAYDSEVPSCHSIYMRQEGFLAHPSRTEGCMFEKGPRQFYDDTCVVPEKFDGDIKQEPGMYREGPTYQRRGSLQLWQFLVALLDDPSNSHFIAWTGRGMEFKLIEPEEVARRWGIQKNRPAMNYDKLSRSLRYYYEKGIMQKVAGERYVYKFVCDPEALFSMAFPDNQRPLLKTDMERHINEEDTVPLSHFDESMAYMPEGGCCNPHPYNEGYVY
# Chain of ETV6 (P41212 whole entry): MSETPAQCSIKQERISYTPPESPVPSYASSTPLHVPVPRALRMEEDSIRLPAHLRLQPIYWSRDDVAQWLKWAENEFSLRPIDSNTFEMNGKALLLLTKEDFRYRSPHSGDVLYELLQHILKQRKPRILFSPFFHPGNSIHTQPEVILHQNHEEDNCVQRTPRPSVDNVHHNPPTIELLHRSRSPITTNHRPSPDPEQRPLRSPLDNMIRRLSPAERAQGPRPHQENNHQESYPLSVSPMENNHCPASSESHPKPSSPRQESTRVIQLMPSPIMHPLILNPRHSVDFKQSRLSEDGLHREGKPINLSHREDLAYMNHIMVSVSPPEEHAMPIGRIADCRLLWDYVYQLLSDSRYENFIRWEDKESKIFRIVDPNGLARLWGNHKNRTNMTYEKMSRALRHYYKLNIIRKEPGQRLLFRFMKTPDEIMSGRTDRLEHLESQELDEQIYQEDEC
# Chain of ETV5 (P41161 whole entry): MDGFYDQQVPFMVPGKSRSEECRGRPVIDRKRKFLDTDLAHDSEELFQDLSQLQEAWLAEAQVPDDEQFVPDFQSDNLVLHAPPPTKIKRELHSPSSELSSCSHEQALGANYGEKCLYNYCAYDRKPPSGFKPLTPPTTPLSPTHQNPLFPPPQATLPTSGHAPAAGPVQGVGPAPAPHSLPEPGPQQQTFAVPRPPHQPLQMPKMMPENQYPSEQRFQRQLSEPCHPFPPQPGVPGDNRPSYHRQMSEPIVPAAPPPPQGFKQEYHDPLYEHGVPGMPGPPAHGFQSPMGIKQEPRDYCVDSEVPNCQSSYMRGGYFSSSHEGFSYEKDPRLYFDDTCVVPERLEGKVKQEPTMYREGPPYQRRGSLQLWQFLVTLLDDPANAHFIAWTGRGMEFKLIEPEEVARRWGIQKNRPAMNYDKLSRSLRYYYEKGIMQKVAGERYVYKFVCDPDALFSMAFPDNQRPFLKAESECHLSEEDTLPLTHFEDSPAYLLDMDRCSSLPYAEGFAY
# Chain of HSF1 (Q00613 whole entry): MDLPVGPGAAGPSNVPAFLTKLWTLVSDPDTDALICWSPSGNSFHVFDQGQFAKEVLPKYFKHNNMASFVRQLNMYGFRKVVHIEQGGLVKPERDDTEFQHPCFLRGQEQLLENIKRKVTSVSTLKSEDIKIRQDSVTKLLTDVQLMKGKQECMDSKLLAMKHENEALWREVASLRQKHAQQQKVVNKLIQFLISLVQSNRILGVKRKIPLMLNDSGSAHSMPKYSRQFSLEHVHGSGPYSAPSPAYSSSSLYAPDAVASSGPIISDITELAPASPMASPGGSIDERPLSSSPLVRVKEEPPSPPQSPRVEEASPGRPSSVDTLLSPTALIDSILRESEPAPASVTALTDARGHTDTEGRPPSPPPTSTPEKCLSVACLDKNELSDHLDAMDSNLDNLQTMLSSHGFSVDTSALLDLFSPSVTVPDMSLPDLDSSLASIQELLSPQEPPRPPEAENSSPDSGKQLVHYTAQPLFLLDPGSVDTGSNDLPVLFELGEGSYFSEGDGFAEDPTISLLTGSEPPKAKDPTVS
# Chain of CRX (O43186 whole entry): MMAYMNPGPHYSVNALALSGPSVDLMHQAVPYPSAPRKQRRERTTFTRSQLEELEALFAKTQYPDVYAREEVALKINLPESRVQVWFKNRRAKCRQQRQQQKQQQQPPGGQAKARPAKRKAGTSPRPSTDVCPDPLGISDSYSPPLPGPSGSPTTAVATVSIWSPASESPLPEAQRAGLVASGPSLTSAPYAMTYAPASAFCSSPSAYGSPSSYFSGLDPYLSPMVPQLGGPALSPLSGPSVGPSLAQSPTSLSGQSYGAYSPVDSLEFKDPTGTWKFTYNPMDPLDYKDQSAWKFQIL
# Chain of ELF4 (Q99607 whole entry): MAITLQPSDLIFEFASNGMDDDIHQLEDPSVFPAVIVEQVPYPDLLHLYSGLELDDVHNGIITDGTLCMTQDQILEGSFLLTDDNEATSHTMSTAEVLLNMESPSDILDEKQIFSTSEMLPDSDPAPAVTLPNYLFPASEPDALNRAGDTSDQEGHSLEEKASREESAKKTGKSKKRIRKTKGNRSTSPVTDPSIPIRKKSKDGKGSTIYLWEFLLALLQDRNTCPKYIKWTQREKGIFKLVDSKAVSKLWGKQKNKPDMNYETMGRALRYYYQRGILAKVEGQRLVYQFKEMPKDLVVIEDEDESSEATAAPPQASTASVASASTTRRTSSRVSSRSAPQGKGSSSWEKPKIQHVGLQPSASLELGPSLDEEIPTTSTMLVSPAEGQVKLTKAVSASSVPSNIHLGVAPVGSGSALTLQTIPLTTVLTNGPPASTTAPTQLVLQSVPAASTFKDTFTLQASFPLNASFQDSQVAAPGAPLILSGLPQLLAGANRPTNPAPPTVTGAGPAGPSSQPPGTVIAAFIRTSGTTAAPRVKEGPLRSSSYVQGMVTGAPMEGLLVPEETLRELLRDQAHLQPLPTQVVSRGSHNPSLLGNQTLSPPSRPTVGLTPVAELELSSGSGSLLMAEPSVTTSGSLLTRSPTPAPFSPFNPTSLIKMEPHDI
sequence,measurement,setting,value
AACTGG,binding signal,FEV,"1.12 fold enrichment (6-mer frequency, TF over GST control)"
same,binding signal,ETV5,"1.21 fold enrichment (6-mer frequency, TF over GST control)"
same,binding signal,HSF1,"1.25 fold enrichment (6-mer frequency, TF over GST control)"
same,binding signal,SPIC,"1.38 fold enrichment (6-mer frequency, TF over GST control)"
same,binding signal,ELF4,"1.25 fold enrichment (6-mer frequency, TF over GST control)"
same,binding signal,ELK4,"1.27 fold enrichment (6-mer frequency, TF over GST control)"
same,binding signal,ETV2,"1.31 fold enrichment (6-mer frequency, TF over GST control)"
same,binding signal,ELF3,"1.17 fold enrichment (6-mer frequency, TF over GST control)"
same,binding signal,CRX,"1.16 fold enrichment (6-mer frequency, TF over GST control)"
same,binding signal,ETV1,"1.14 fold enrichment (6-mer frequency, TF over GST control)"
same,binding signal,ERF,"1.18 fold enrichment (6-mer frequency, TF over GST control)"
same,binding signal,ETV3L,"1.23 fold enrichment (6-mer frequency, TF over GST control)"
same,binding signal,ETS2,"1.3 fold enrichment (6-mer frequency, TF over GST control)"
same,binding signal,SPDEF,"1.23 fold enrichment (6-mer frequency, TF over GST control)"
same,binding signal,ETV7,"1.23 fold enrichment (6-mer frequency, TF over GST control)"
same,binding signal,ELF5,"1.26 fold enrichment (6-mer frequency, TF over GST control)"
same,binding signal,ETV3,"1.29 fold enrichment (6-mer frequency, TF over GST control)"
same,binding signal,ETV6,"1.31 fold enrichment (6-mer frequency, TF over GST control)"

# — article PMC7862700, “An all-to-all approach to the identification of sequence-specific readers for epigenetic DNA modifications on cytosine”
